Test systems include HCT-15 colon; HT29 colon; SNB-75 CNS; SNB-19 CNS; U251 CNS; PC-3 prostate; SK-MEL-5 melanoma; UACC-62 melanoma; LOX IMVI melanoma; SK-MEL-28 melanoma.
What all share (test): NCI-60 one-dose screen, 48 h (100 = growth as untreated, 0 = no growth, -100 = all killed)
Common to all, as to details: 10 µM unless noted

Each structure is given as a SMILES string. This is part of a sample that, as a whole, favours compounds with a hit. Of some 83,000 tested, about 20% had one in any assay.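 Results are percent growth after 48 hours of single-concentration exposure. 100 means growth as in untreated cells, lower positive values show inhibition; negative values down to -100 show cell death.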 Unmarked numbers belong to inactive results. Activity calls are given as the source filed them. How the source made its calls: active means growth percent below 10; inactive means the rest.

`NC(N)=Nc1ccc(S(=O)(=O)O)cc1`: the growth in the experiment on HCT-15 colon is 102%; in the experiment on HT29 colon, 111%; in the experiment on SNB-75 CNS it was 88.7%; in the experiment on SNB-19 CNS it was 90%; in the experiment on U251 CNS, 111%; in the experiment on PC-3 prostate it was 99.1%. Moreover, the growth with SK-MEL-5 melanoma was 101%; in the experiment with UACC-62 melanoma it was 86.9%; in the experiment with LOX IMVI melanoma it was 96.5%; in the experiment with SK-MEL-28 melanoma, 103%.
As for `CC/C=C\C[C@H](O)C/C=C1/C(=O)C=C[C@@H]1C/C=C\CCCC(=O)NC(C)C`, the growth with HCT-15 colon was -33.9% (active); in the experiment with HT29 colon it was -29.6% (active); with SNB-75 CNS it was 68%; in the experiment on SNB-19 CNS, 31.8%; in the experiment with U251 CNS it was 2.26% (active); in the experiment on PC-3 prostate it was 16.4%. In addition, the growth was -69.8% (active) in the experiment on SK-MEL-5 melanoma, -61% (active) with UACC-62 melanoma, -46.9% (active) in the experiment on LOX IMVI melanoma and 4.94% (active) in the experiment on SK-MEL-28 melanoma.
For the molecule `O=C1C[C@H](N2C(=O)c3ccccc3S2(=O)=O)C2CO[C@@H]1O2`, the growth in the experiment on HCT-15 colon is 59.6%; in the experiment with HT29 colon it was 70.4%; in the experiment on SNB-75 CNS it was 91.3%; in the experiment with SNB-19 CNS it was 106%; in the experiment on U251 CNS, 93.3%; with PC-3 prostate, 99.7%. Further, the growth in the experiment with SK-MEL-5 melanoma was 96.2%; in the experiment with UACC-62 melanoma, 100%; with LOX IMVI melanoma, 18.9%; with SK-MEL-28 melanoma it was 66.1%.
Turning to `CCC(c1ccccc1)C(CC)c1ccc(O)c(O)c1` (centres undefined), the growth is 91.2% with HCT-15 colon; 104% with HT29 colon; 86.4% in the experiment on SNB-75 CNS; 116% with SNB-19 CNS; 96.6% in the experiment on U251 CNS; 92.7% with PC-3 prostate. In addition, the growth in the experiment on SK-MEL-5 melanoma is 88.3%; with UACC-62 melanoma it was 81.5%; in the experiment on LOX IMVI melanoma, 87.9%; in the experiment with SK-MEL-28 melanoma, 95.4%.
`O=C(Nc1ccc(Nc2cc(Nc3ccccc3)ncn2)cc1)Nc1cc(C(F)(F)F)ccc1F`: the growth is 70.9% in the experiment on HCT-15 colon; 58.4% in the experiment with HT29 colon; 57.1% in the experiment with SNB-75 CNS; 87.4% with SNB-19 CNS; 64.2% in the experiment on U251 CNS; 55.8% with PC-3 prostate. For the same molecule, the growth with SK-MEL-5 melanoma was 82%; with UACC-62 melanoma it was 65.8%; with LOX IMVI melanoma, 63.6%; in the experiment with SK-MEL-28 melanoma, 71.9%.
As for `O=C1CC(c2nc3ccccc3s2)CN1C1CCCCC1` (centres undefined), the growth was 99.7% with HCT-15 colon; 95.4% in the experiment with HT29 colon; 83.7% in the experiment on SNB-75 CNS; 105% in the experiment with SNB-19 CNS; 94.5% in the experiment on U251 CNS; 90.1% with PC-3 prostate. Moreover, the growth with SK-MEL-5 melanoma was 96.3%; in the experiment with UACC-62 melanoma it was 93.9%; with LOX IMVI melanoma, 93%; in the experiment on SK-MEL-28 melanoma, 101%.
As for `COc1cc(C(=O)/C=C/c2c(C)n([O-])c3ccc(C)cc3[n+]2=O)cc(OC)c1OC`, the growth was 25.9% in the experiment on HCT-15 colon; 25.3% with HT29 colon; 73.2% in the experiment on SNB-75 CNS; 108% in the experiment on SNB-19 CNS; 55.4% in the experiment with U251 CNS; 64.8% in the experiment with PC-3 prostate. The growth is 89% in the experiment with SK-MEL-5 melanoma, 54% in the experiment with UACC-62 melanoma, 33% with LOX IMVI melanoma and 72.1% in the experiment with SK-MEL-28 melanoma.
In the case of `O=C(COCc1c(-c2ccccc2)no[n+]1[O-])Nc1ccc(C(=O)/C=C/c2ccc3c(c2)OCO3)cc1`, the growth in the experiment on HCT-15 colon is 104%; in the experiment on HT29 colon it was 132%; in the experiment with SNB-75 CNS, 120%; in the experiment on SNB-19 CNS, 97.3%; in the experiment on U251 CNS it was 107%; with PC-3 prostate, 76.3%. For the same molecule, the growth in the experiment on SK-MEL-5 melanoma was 94.4%; in the experiment with UACC-62 melanoma, 97.5%; in the experiment with LOX IMVI melanoma, 68.3%; with SK-MEL-28 melanoma, 112%.
Take `O=S(=O)(NCCCNc1cc(-c2cn(-c3ccccc3)nc2-c2cccc(O)c2)ccn1)c1ccccc1`: the growth with HCT-15 colon was 9.91% (active); in the experiment on HT29 colon, 14.8%; in the experiment with SNB-75 CNS, 51%; in the experiment on SNB-19 CNS, 77.5%; in the experiment on U251 CNS, 41.3%; with PC-3 prostate, 21.5%. Moreover, the results for the growth in the experiment with SK-MEL-5 melanoma, in the experiment on UACC-62 melanoma and in the experiment on LOX IMVI melanoma were 15.4%, 50.1% and 17%, respectively.
With `COc1ccc(C(=O)/C=C/c2c(Cl)c3c(c(OC)c2Cl)OCC(=O)N3)cc1`, the growth with HCT-15 colon was 20.1%; in the experiment with HT29 colon it was 7.82% (active); with SNB-75 CNS, 37%; in the experiment with SNB-19 CNS, 59.6%; in the experiment on U251 CNS, 17%; in the experiment with PC-3 prostate, 52.1%. For the same molecule, the growth with SK-MEL-5 melanoma was 21.2%; in the experiment on UACC-62 melanoma, 46.7%; in the experiment on LOX IMVI melanoma it was -36.1% (active); in the experiment with SK-MEL-28 melanoma it was 48.2%.
For `CS(=O)(CCCCN=C=S)=NC(=O)c1c(F)c(F)c(F)c(F)c1F` (centres undefined), the growth in the experiment with HCT-15 colon is 59.4%; in the experiment on HT29 colon, 90.2%; in the experiment with SNB-75 CNS it was 97.4%; in the experiment with SNB-19 CNS, 90.4%; with U251 CNS, 89.6%; with PC-3 prostate, 88.6%. The growth with SK-MEL-5 melanoma was 98.7%; in the experiment on UACC-62 melanoma, 88.7%; in the experiment with LOX IMVI melanoma it was 60.6%; in the experiment with SK-MEL-28 melanoma, 97.6%.
In the case of `Cc1nc2nc(N)nc(N)c2nc1C`, the growth in the experiment with HCT-15 colon was 98.6%; in the experiment with HT29 colon it was 102%; in the experiment with SNB-75 CNS it was 93.2%; in the experiment on SNB-19 CNS, 95.1%; in the experiment with U251 CNS, 99.5%; with PC-3 prostate, 92.7%. For the same molecule, the growth was 101% in the experiment on SK-MEL-5 melanoma, 91.1% in the experiment on UACC-62 melanoma, 101% in the experiment on LOX IMVI melanoma and 109% in the experiment on SK-MEL-28 melanoma.
With `COc1ccc2nc3cc(Cl)ccc3c(N3CCN(c4ccnc(N5CCN(C)CC5)n4)CC3)c2c1`, the growth with HCT-15 colon is -23.2% (active); in the experiment with HT29 colon, -69.4% (active); in the experiment with SNB-75 CNS it was 90.6%; with SNB-19 CNS, 94.5%; in the experiment on U251 CNS, 46.1%; in the experiment with PC-3 prostate, 63.4%. Further, the growth in the experiment with SK-MEL-5 melanoma is 84.7%; with UACC-62 melanoma, 94.1%; in the experiment with LOX IMVI melanoma, -62.5% (active); with SK-MEL-28 melanoma it was 28.7%.

These data come from PubChem BioAssay (NCI).
